Outcome and AC50 data for 24 molecules are collected here from PubChem BioAssay (EPA / NIEHS).

Active and inactive are the calls of the source. Rule for the calls: active = hit-call score of the fitted dose curve at least 0.9, where 1 is the maximum; inactive = score below 0.9.

This test is described as follows: BSK_3C_uPAR: BioMAP Diversity Plus: 3C Assay for Urokinase-type plasminogen activator receptor (uPAR) Biomarker Activity (AID 2282998). Conditions: BioMAP 3C HUVEC, uPAR biomarker ELISA; actives raise or lower the signal. The gist of the method: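 Values derive from bidirectional curve fitting relative to DMSO, which served as baseline of activity. uPAR was measured by ELISA in human umbilical vein endothelial primary cultures 24 h after compound addition.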
Regarding `CCOP(=S)(Oc1ccc([N+](=O)[O-])cc1)c1ccccc1` (centres undefined), the outcome was inactive. With `COP(=O)(O)OC`, the AC50 is 0.062 µM (active). As to `C=CC(=O)OCC(F)(F)C(F)F`, the outcome was inactive. Turning to `O=C(O)C(F)(OC(F)(F)C(F)(F)C(F)(F)F)C(F)(F)F` (centres undefined), the outcome was inactive.

Turning to `O=P(OCC(Br)CBr)(OCC(Br)CBr)OCC(Br)CBr` (centres undefined), the AC50 is 17.4 µM (active). `N#Cc1cc([N+](=O)[O-])ccc1N`: the result was inactive. In the case of `O=c1ssc(Cl)c1Cl`, the AC50 was 6.09 µM (active). Take `CCOC(=O)c1ccccc1C(=O)OCC`: the result was inactive. For the molecule `CCOP(=S)(OCC)SCSc1ccc(Cl)cc1`, the AC50 is 0.397 µM (active). For `OCC(F)(F)OC(F)(F)C(F)(F)OC(F)(F)C(F)(F)OC(F)(F)CO`, the result was inactive. As for `COP(N)(=S)OC`, the outcome was inactive. The same measure, in the same setting: next, `CC(C)(C)c1ccc(O)cc1`: “inactive”; `FC(F)(F)C(F)(C(F)(F)F)C(F)(F)C(F)(F)CC1CO1` (centres undefined): “inactive”; `COCCOCCO`: “inactive”. The same measure, in the same setting: next, `OCC1CO1` (centres undefined): “inactive”; `CCCCC(CC)COC(=O)c1c(Br)c(Br)c(Br)c(Br)c1C(=O)OCC(CC)CCCC` (centres undefined): “inactive”; `ClC(Cl)(Cl)c1ccccc1`: “inactive”. Take `C=CC(=O)OCC(CC)(COC(=O)C=C)COC(=O)C=C`: the AC50 is 3.57 µM (active). As for `CCOc1ccc(C(C)(C)COCc2cccc(Oc3ccccc3)c2)cc1`, the result was inactive. Still for that read-out and setting: next, `CCOS(=O)(=O)OCC`: “inactive”. On the same count and under the same terms, next, `c1ccc(OP(Oc2ccccc2)Oc2ccccc2)cc1`: “inactive”; `ClC(Cl)c1ccccc1`: “inactive”. Same read-out and setting: next, `Nc1ccc([N+](=O)[O-])cc1Cl`: “inactive”; `Cc1ccc(O)cc1C`: “inactive”.

As usually defined, the AC50 is the concentration at which the activity in the assay is half-maximal.
